Source: PubChem BioAssay AID720518 (National Center for Advancing Translational Sciences (NCATS), 2013)
Records with an inconclusive call do not appear. Where a call stands in place of a potency, no number is given. Activity calls are given as the source filed them. The call rests on the fitted dose curve.

Assay: qHTS for Inhibitors of Cell Surface uPA Generation: Wild-type Protective Antigen (WT-PrAg) Counterscreen for Cherry-picked Compounds
Conditions: cells, WT protective antigen toxicity counterscreen; series mostly up to 115 µM
Potency means the concentration at half of the fitted maximal effect.

| SMILES | Potency |
| --- | --- |
| COc1ccc(NC(=O)CC(C)CC(=O)NCc2ccccc2)c(OC)c1 (stereo not given) | inactive |
| C=C(C)C(=O)O[C@H]1C/C(C)=C\C(=O)/C=C(\C)[C@H](O)[C@@H]2OC(=O)C(=C)[C@@H]21 | inactive |
| NC(=O)c1cc2c3ccccc3ccn2c1-c1ccccc1 | inactive |
| CC(/C=C/C1(O)C(C)CC(O)CC1(C)C)OC1OC(CO)C(O)C(O)C1O (stereo not given) | inactive |
| CC(C)c1ccc(C2/C(=C(\O)c3ccc4c(c3)OCCO4)C(=O)C(=O)N2CCN2CCOCC2)cc1 (stereo not given) | inactive |
| Cc1nn(-c2ccc(F)cc2)c(C)c1NS(=O)(=O)c1ccc(Cl)cc1 | inactive |
| CC1=C(C(=O)OCc2ccccc2)C(c2cccc([N+](=O)[O-])c2)NC(=O)N1 (stereo not given) | inactive |
| CN(C)S(=O)(=O)c1cccc(C(=O)OCC(=O)NCc2ccc3c(c2)OCO3)c1 | inactive |
| COc1cccc(NC(=O)N2C3CCCC2CC(NC(C)=O)C3)c1 (stereo not given) | inactive |
| COc1ccc(N(C(C)C(=O)NN=C2CCCC2)S(C)(=O)=O)cc1 (stereo not given) | inactive |
| COc1ccc([C@H]2[C@H](C(=O)OC(C)(C)C)N3N=Cc4ccccc4C3C23C(=O)c2ccccc2C3=O)cc1OC (stereo not given in full) | inactive |
| O=C(NNC(=O)c1ccc2ccccc2c1)Nc1ccc(F)cc1 | inactive |
| Cc1cc(COc2ccccc2)oc1C(=O)O | inactive |
| Cc1ccnc(NC(=O)CCNS(=O)(=O)c2ccc(C)c(C)c2)c1 | inactive |
| O=C(NNC(=O)c1ncc(Cl)c(Cl)c1Cl)c1ccc(F)cc1 | inactive |
| CSc1nc(N)nc2c1ncn2CC(=O)NCC1CCCO1 (stereo not given) | inactive |
| CCOC(=O)Oc1c(OC)cc(C(=O)O[C@@H]2C[C@@H]3CN4CCc5c([nH]c6cc(OC)ccc56)[C@H]4C[C@@H]3[C@H](C(=O)OC)[C@H]2OC)cc1OC | inactive |
| O=C(CCN1CCN(c2ccccc2F)CC1)Nc1ccc(F)cc1 | inactive |
| NC(=O)c1ccccc1NC(=O)CC12CC3CC(CC(C3)C1)C2 | inactive |
| C[C@@]12C(=O)N(CC3CCCO3)CC(=O)N1[C@H]1c3cc(Cl)ccc3OC[C@@H]1[C@@H]2c1ccccc1 (stereo not given in full) | inactive |

| SMILES | Potency |
| --- | --- |
| Cn1c(C2CCCCC2)nc2cc(N)ccc21 | inactive |
| CC(C)(O)C#Cc1ccc(C(=O)N2CCCC(CCC(=O)NCc3ccccc3F)C2)cc1 (stereo not given) | inactive |
| CCOc1ccccc1C(=O)NC1CCN(CC(=O)Nc2cc(OC)ccc2OC)CC1 | inactive |
| COc1ccc(NC(=O)CN2C(=O)CSc3ncccc32)cc1 | inactive |
| O=C(CNS(=O)(=O)c1ccc(F)cc1)Nc1ccccc1 | inactive |
| O=C(NCc1ccccn1)C1CCN(C(=O)c2cc3sccc3n2Cc2ccc(F)cc2)CC1 | inactive |
| O=C1C[C@@H]2CCN3C(=O)CCC[C@@H]([C@H]23)[C@H]1Cc1ccccc1 | inactive |
| COc1ccc(CC(=O)NNS(=O)(=O)c2ccccc2[N+](=O)[O-])cc1OC | inactive |
| CCC(C)C1NC(=O)C2CCCN2C(=O)C(CC(C)C)OC(=O)CCNC(=O)C(C)N(C)C(=O)C(C(C)C)N(C)C1=O (stereo not given) | 3.69 µM (active) |
| CCOC(=O)C1=C(CN2CCN(C(=O)c3ccco3)CC2)NC(=O)NC1c1ccccc1 (stereo not given) | inactive |
| CN(C)C(=O)NC(NC(=S)Nc1ccccc1)C(Cl)(Cl)Cl (stereo not given) | inactive |
| CCN1CCCCC(=N/O)/C(=N/O)CCCC1 | inactive |
| CC(=O)c1ccc2c(c1)c1ccccc1n2CC(C)C | inactive |
| COc1ccc(C(CNC(=O)C(C)Oc2ccc(Br)cc2)N2CCCC2)cc1 (stereo not given) | inactive |
| COc1ccc(-c2cc3nc(C)cc(-c4ccc(OC)cc4)n3n2)cc1 | inactive |
| COc1ccc(C2NC(=O)CCC2[N+](=O)[O-])c(OC)c1OC (stereo not given) | inactive |
| COc1ccc(/C=N/NC(=O)COc2ccc3ccccc3c2)c(C(=O)O)c1OC | inactive |
| Cc1nc(NC2CCCCC2)c2nnn(Cc3ccccc3Cl)c2n1 | inactive |
| CCNC(=S)NNC(=O)C(c1ccccc1)c1ccccc1 | inactive |
| CC(C)NC(=O)CN1CCC(c2nc3ccccc3[nH]2)CC1 | inactive |
